# A selection: hits, their analogues and other compounds. The true share with any hit is near 9%.
# 12-LOX inh – ALOX12 (human) lipoxygenase inhibition; P18054; purified 12hLO, xylenol orange hydroperoxide absorbance; Potency, µM (top dose mostly 108 µM), without a hit: at the top dose activity change, negative = inhibition, usual class: inhibitors; actives 1.1% (n = 580,000); note: % is set by controls: 0 for no effect and ±100 for the full control effect
#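 Purified human 12hLO (150 nM final) in 25 mM Hepes, 0.01% Triton X-100, pH 7.0 was preincubated 15 min at room temperature with compound. Then 40 uM arachidonic acid was added, 30 min. Hydroperoxide was read by Fe-XO absorbance ratio 573/405 nm.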
# HP1b chromo inh – inhibitors of HP1-beta chromodomain binding to methylated histone tails | actives 0.56% (n = 390,000) | P83916 | Potency, µM (top dose mostly 114 µM), for the others: at the highest dose activity change, negative = inhibition, usual class: inhibitors | AlphaScreen HP1-beta / biotin-H3K9me3 peptide binding; note: nearly all actives have a fitted effect of over 70% in size
# Target sequence (P83916 whole entry, looked up): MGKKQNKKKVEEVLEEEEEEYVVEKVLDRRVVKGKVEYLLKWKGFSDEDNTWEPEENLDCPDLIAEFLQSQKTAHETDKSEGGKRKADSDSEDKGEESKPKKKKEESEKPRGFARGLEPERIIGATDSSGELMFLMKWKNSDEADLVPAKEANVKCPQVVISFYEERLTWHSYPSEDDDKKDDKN
#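 AlphaScreen: HP1-beta (50 nM) preformed 30 min with biotin-H3(1-18)K9me3 peptide (50 nM) in PBS pH 7.4, 0.01% Tween-20. Compound added for 30 min at RT, then streptavidin donor/nickel chelate acceptor beads (10 ug/mL) for 30 min.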
# JMJD2A Tudor – inhibitors of human JMJD2A Tudor domain. Potency, µM (titrated, usually from 114 µM), for the others: top-dose activity change, negative = inhibition, usual class: inhibitors. AlphaScreen JMJD2A-Tudor / H3K4me3 peptide binding. actives 4.4% (n = 390,000). O75164; note: % is set by controls: 0 for no effect and ±100 for the full control effect; nearly all actives have a fitted effect of over 50% in size
# BAZ2B inh – inhibitors of human BAZ2B bromodomain; Q9UIF8; AlphaScreen BAZ2B-H3K14Ac peptide displacement; Potency, µM (titrated, usually from 114 µM), inactives show top-dose activity change, negative = inhibition, hits mostly inhibitors; actives 4.4% (n = 360,000); AID 504333; note: % is set by controls: 0 for no effect and ±100 for the full control effect; nearly all actives have a fitted effect of over 60% in size
#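 Protein-peptide AlphaScreen: BAZ2B 50 nM, b-H3K14Ac 50 nM, 1x PBS pH 7.4 + 0.01% Tween-20. Preincubation 30 min RT; cpd 30 min RT (top 110 uM); beads 20 min RT, light-protected.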
# PLK1 PBD inh – inhibitors of human PLK1 polo-box domain binding; Potency, µM, for the others: max response, negative = inhibition, hits mostly inhibitors; actives 2.8% (n = 360,000); P53350; Plk1 PBD binding of FITC phosphopeptide, fluorescence polarization; AID 720504; note: series mostly up to about 57 µM; % is set by controls: 0 for no effect and ±100 for the full control effect; nearly all actives have a fitted effect of over 65% in size
# G9a block – G9a (human) methyltransferase inhibition; Potency, µM (highest dose often 102 µM), without a hit: at the highest dose activity, negative = inhibition, actives largely listed as inhibitors; Q96KQ7; actives 8.8% (n = 350,000); G9a H3K9 monomethylation, AlphaScreen, 2 h; note: % is set by controls: 0 for no effect and ±100 for the full control effect; nearly all actives have a fitted effect of over 75% in size
# Target sequence (Q96KQ7 913-1193 limits assumed): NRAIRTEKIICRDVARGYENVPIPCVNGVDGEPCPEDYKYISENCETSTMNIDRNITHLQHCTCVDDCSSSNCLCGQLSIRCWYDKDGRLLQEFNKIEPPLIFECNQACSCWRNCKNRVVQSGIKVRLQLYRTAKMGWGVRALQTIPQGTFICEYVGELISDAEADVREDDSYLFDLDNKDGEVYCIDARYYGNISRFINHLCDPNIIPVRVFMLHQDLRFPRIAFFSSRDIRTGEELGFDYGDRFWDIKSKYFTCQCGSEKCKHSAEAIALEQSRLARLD
#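 Readings reflect AlphaScreen signal from monomethyl-H3K9 antibody detection. HMT at 20 nM; substrate b-H3K9 500 nM; cofactor SAM 20 uM; 2 h RT reaction; compounds tested as titrations in qHTS with 15 min preincubation.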
# An asterisk follows results filed as active; ? = inconclusive; · = no result given; ! = a repeat was not active; [ ] = another dose, or the depositor's remark. Calls come from the whole dose curve; as a rule, active = well fitted curve in the direction sought with a large enough effect; inconclusive = small, poorly fitted or top-dose-only effect, or another doubt; inactive = no such curve, though single readings can be large; an effect the other way counts as inactive or inconclusive. Potency is the fitted concentration of half-maximal effect.
SMILES,12-LOX inh,HP1b chromo inh,JMJD2A Tudor,BAZ2B inh,PLK1 PBD inh,G9a block
CN1C=CC=C/C1=C1\SC(=S)N(N)C1=O,-29.4%,29.8%,0.7%,-26.9%,-12.8%,28.2µM*
COc1ccc(S(=O)(=O)Nc2ccc(O)c(Sc3ncn[nH]3)c2)cc1,?,-1.3%,-14.9%,-6.7%,-9.7%,12.6µM*
CN1CCc2c1nc1ccccc1c2NC(=O)CN1CCCC1,5.6%,-16.1%,5.62µM*,?,-24.2%,·
CS(=O)(=O)Nc1cccc(-c2ccc3ncnc(Nc4ccc(F)cc4)c3c2)c1,17.8µM*,·,·,·,·,·
Clc1ccccc1-c1nc(Nc2ccncc2)c2ccccc2n1,?,·,·,·,·,16.2%[0.501 µM]
Cc1ccc(Cl)c(NC(=O)Nc2csc3c2CCCC3)c1,-9.5%,24.4%,-6.5%,-0.8%,·,7.0%[59 µM]
Cc1cccc(NCc2cc(C(C)(C)C)c(O)c(C(C)(C)C)c2)c1,10µM*,·,·,·,·,·
CCCCOc1ccc(CNC(=S)N/N=C/c2ccc(OC)c(OC)c2)cc1,28.2µM*,0.7%,-32.4%,8.0%,-3.4%,-15.0%[59 µM]
CN(C)C[C@@H]1CN(S(C)(=O)=O)C[C@H]1NC(=O)c1nccc2ccccc12,77.4%,·,·,·,·,·
CC(C)(C)n1nnnc1C(c1ccccc1)N1CCN(c2ccc(F)cc2)CC1 (configuration not stated),5.7%,·,·,·,-10.1%,·
Nc1ccc2nc(SCC(=O)N3CCN(c4ccccc4)CC3)sc2c1,0.0%,3.6%,-31.4%,?,-2.4%,50.1µM*
COc1ccc(NC(=O)c2nc(-c3ccc(C)cc3)n3c2CCCCC3)c(OC)c1,-9.3%,23.8%,-10.5%,0.2%,·,4.7%[59 µM]
Nc1ccc(C(=O)N/N=C/c2cn(Cc3ccc(F)cc3)c3ccccc23)cc1,413.2%,12.6%,?,?,-2.9%,5.4%
Cc1cccc(C(=O)OCC(=O)Nc2nccs2)c1,-23.0%,32.8%,-6.4%,7.2%,-5.5%,·
O=C(COC(=O)c1ccc2ncsc2c1)Nc1cccc(Cl)c1,3.9%,38.7%,0.0%,2.0%,-15.3%,4.2%[12.7 µM]
Cc1cc(C)c(-c2csc(NC(=O)CN(C)CC(=O)Nc3ccccc3C(F)(F)F)n2)c(C)c1,17.6%,·,·,·,·,·
CCn1cc([N+](=O)[O-])c(C(=O)N2N=C(c3cccc4ccccc34)CC2c2ccccc2O)n1 (configuration not stated),-29.2%[57.4 µM],-8.2%,?,?,2.2%,?
O=C(CSc1ccc(-c2cccs2)nn1)N1CCCCC1,-2.9%,31.1%,-12.5%,-21.8%,-6.4%,?
CN(C)S(=O)(=O)c1ccc(Cl)c(NC(=O)COC(=O)CCC(=O)c2cccs2)c1,24.7%,43.4%,-24.7%,-16.4%,-7.0%,5.6%
Cc1ccc(CN2C(=O)C[C@@H](NS(=O)(=O)c3ccc4ccccc4c3)C/C=C\C2c2ccc(C)cc2)cc1 (some centres not stated),·,·,·,·,·,6.31µM*
COC(=O)c1c(NC(=O)COC(=O)c2ccc(NC(=O)CC#N)cc2)sc2c1CCCCC2,-18.1%,-16.5%,44.7µM*,44.7µM*,-14.4%,-2.0%[59 µM]
C#CCOCCOCCOCCNc1nc(N2CCOCC2)nc(N2CCN(C(=O)[C@H](CCC(=O)O)n3cc(C(N)[C@H](C)CC)nn3)CC2)n1 (some centres not stated),7.2%,56.9%,39.8µM*,-29.9%,-20.6%,7.7%[12.7 µM]
O=C(CCn1c(=S)[nH]c2ccccc2c1=O)NCC1CCCO1 (configuration not stated),?,41.4%,50.1µM*,1.2%,-5.5%,?
CCOc1ccccc1OCCN1CCCC1,?,-17.2%,20µM*,-25.7%,-4.8%,79.4µM*
COc1cc(NC(=S)NC(=O)c2ccc(C)cc2C)ccc1NC(=O)c1cccs1,5.01µM*,18.7%,-20.3%,-1.4%,-7.6%,?
SMILES,12-LOX inh,HP1b chromo inh,JMJD2A Tudor,BAZ2B inh,PLK1 PBD inh,G9a block
Cc1ccc(SCC(=O)N(C)C2CCS(=O)(=O)C2)cc1 (configuration not stated),19.9%,42.8%,5.5%,-21.4%,-6.0%,1.5%
CCCN(CCO)Cc1ccc2ccccc2c1,-0.7%[57.4 µM],29.1%,-6.4%,6.7%,-7.0%,-11.1%
Cc1cc(C(=O)N2CCCC(N3CCN(c4cccc(C(F)(F)F)c4)CC3)C2)n[nH]1 (configuration not stated),7.5%,31.1%,-24.8%,-19.6%,-3.3%,-0.2%
CCOC(=O)CCCCC(=O)c1[nH]c(=O)[nH]c1CSc1nc2ccccc2[nH]1,-25.5%,21.4%,79.4µM*,?,?,1.58µM*
CN(C)/C=N/c1sc2c(c1C#N)CCCC2,-0.4%,12.8%,-32.2%,?,-4.4%,50.1µM*
C#CCOCCOCCOCCNc1nc(N2CCN(C(=O)[C@H](CCCN=C(N)N)n3cc(C(N)[C@@H](C)CC)nn3)CC2)nc(N2CCN(C(=O)[C@H](CCC(=O)O)n3cc([C@@H](N)CO)nn3)CC2)n1 (some centres not stated),18.2%,3.2%,25.1µM*,·,-9.8%,·
COc1cc(OC)c(C2CC(=O)N3CN(c4ccccc4)CSC3=C2C#N)cc1OC (configuration not stated),2.82µM*,?,5.62µM*,25.1µM*,26.7µM*,3.16µM*
Cc1cc(C2CCCCC2)n(O)c(=O)c1,39.8µM*!,24.9%,?,79.4µM*,-7.7%,4.9%[59 µM]
COc1ccc(CNc2ccc(S(N)(=O)=O)cc2)cc1,-12.4%,7.1%,-5.2%,-2.6%,-1.9%,25.4%
Cc1cc(NS(=O)(=O)c2ccc(NC(=S)NC(=O)c3ccc(C(C)(C)C)cc3)cc2)no1,7.08µM*,-28.5%,?,?,?,?
CC1CCCC(C)N1C(=O)CSCc1ccc(Cl)cc1 (configuration not stated),-18.7%,21.8%,20.7%,4.2%,-11.6%,9.7%
CC(=O)N1CC=C2C(C#N)=C(N)C(C#N)(C#N)C(CCc3ccccc3)C2C1 (configuration not stated),56.0%,-0.1%,-10.2%[57.1 µM],?,26.7µM*,?
COc1ccccc1CNC(=O)c1ccc2[nH]c(C)c(C)c2c1,3.2%,?,?,50.1µM*,·,?
COc1nc(N)nc(NC(=O)c2cccs2)c1N=O,0.0%,13.6%,28.2µM*,·,?,·
CCN1CCN(C(=O)c2cc3cc(F)ccc3[nH]2)CC1,295.5%,16.4%,-14.2%,-11.6%,-12.1%,-31.0%
COc1cc(NS(=O)(=O)c2ccc(NC(=S)NC(=O)/C=C/c3ccc(OC)c(OC)c3)cc2)ncn1,-13.6%,22.4µM*,-24.1%[11.4 µM],12.6µM*,13.4µM*,39.8µM*
Cc1cc(C)cc(OCC(=O)OCC(=O)N(C)CC(=O)Nc2ccc(F)cc2)c1,9.0%,28.2%,-5.5%,5.5%,1.9%,-22.3%
CCc1ccc(NC(=O)CS(=O)CC(=O)Nc2ccc(F)cc2F)cc1 (configuration not stated),-15.2%,30.1%,?,?,-9.6%,-32.9%[59 µM]

# Compound activity from PubChem.
